# Measured values from ChEMBL document CHEMBL3988442, “University of Dundee, Small-Polar-MMV Screening Library” (2021).
# Screen size: about 66,000 compounds; about 960 (1.5%) showed an effect of 50% or more. The entries come from a sample that favours strong results as a whole.
# Test system: Trypanosoma brucei
# Assay: Trypanosoma brucei 72 hour study
# Type: functional, organism-based
# Design: scale not given: in the data most compounds retested in dose-response had high values
smiles,measurement,setting,value
CC1(C(=O)N2CCOCC2)CNCCO1.Cl (stereo not drawn),Percent Effect,"30.3 µM, […]",-3.709%
Cc1ccc(N(C)C2CCN(C(=O)c3ccsc3)CC2)nn1,Percent Effect,"30 µM, 30.03 µM",59.68%
COCCn1cc(NC(=O)NCC2CCN(c3ccccc3)C2)cn1 (stereo not drawn),Percent Effect,"30 µM, 30.03 µM",-68.77%
CN1CCNC(Cc2ccc(-c3ccncc3)cc2)C1=O.Cl (stereo not drawn),Percent Effect,"30.3 µM, […]",-41.95%
COc1cccc(CNc2cc(CO)ccc2Cl)c1,Percent Effect,"30.3 µM, […]",-53.68%
CC1=CC[C@@H]2CN(C(=O)c3ccc(-c4nc[nH]n4)cc3)C[C@@H]2C1,Percent Effect,"30 µM, 30.03 µM",36.48%
COc1ccc(CN2CC(=O)N(c3ccc(C)cc3)CC2C)cc1O (stereo not drawn),Percent Effect,"30 µM, 30.03 µM",-20.88%
CC(C)C1CC(=O)Nc2c1cnn2Cc1ccco1 (stereo not drawn),Percent Effect,"30 µM, 30.03 µM",5.524%
COc1cc(N2CCC3(CCCN(Cc4ccccn4)C3)C2)ncn1.O=C(O)C(F)(F)F (stereo not drawn),Percent Effect,"30.3 µM, […]",-81.3%
O=C(O)C(F)(F)F.c1cnc(NC2COC3(CCN(Cc4nccs4)CC3)C2)cn1 (stereo not drawn),Percent Effect,"30.3 µM, […]",-510.2%
CC1CCC(N2Cc3nc(N)ncc3C2=O)CC1 (stereo not drawn),Percent Effect,"30.3 µM, […]",59%
O[C@@H]1CN(CC2=Cc3cc(Cl)ccc3OC2)CC[C@H]1N1CCCCCC1,Percent Effect,"30.3 µM, […]",78.41%
Cc1nnc(NC(=O)c2cc(S(=O)(=O)N3CCSCC3)c[nH]2)s1,Percent Effect,"30 µM, 30.03 µM",37.66%
Cc1nn(C(C)C)c(C)c1S(=O)(=O)Nc1cccc(F)c1,Percent Effect,"30 µM, 30.03 µM",-2.912%
O=C(O)C(F)(F)F.c1ccc(N2CCCC3(COCCN(c4nccs4)C3)C2)nc1 (stereo not drawn),Percent Effect,"30 µM, 30.03 µM",23.77%
O=C(CC1CC1)N1CCC2(CC1)CN(c1ncccn1)CCO2,Percent Effect,"30 µM, 30.03 µM",61.77%
Cc1ccc(CN(Cc2ccncc2)C2CC(C)(C)NC(C)(C)C2)o1.O=C(O)CC(O)(CC(=O)O)C(=O)O,Percent Effect,"30.3 µM, […]",-22.8%
Nc1nccnc1C(=O)NC1CCCN(Cc2c(F)cccc2F)C1 (stereo not drawn),Percent Effect,"30 µM, 30.03 µM",-36.01%
Nc1nccnc1C(=O)NC1CCN(Cc2ccccc2)C1 (stereo not drawn),Percent Effect,"30 µM, 30.03 µM",52.39%
O=C(Nc1nccs1)NC1CCN(Cc2ccccc2)C1 (stereo not drawn),Percent Effect,"30 µM, 30.03 µM",-14.85%
c1ccc(N2CCC(OCC3CCCCO3)CC2)nc1 (stereo not drawn),Percent Effect,"30.3 µM, […]",-91.25%
COc1cc(CNCC(O)c2ccccc2)cc2c1OCO2.Cl (stereo not drawn),Percent Effect,"30.3 µM, […]",51.8%
COc1cc(CNCCn2ccnc2)cc2c1OCO2.Cl,Percent Effect,"30.3 µM, […]",6.439%
COc1cc(CNCc2ccc(C(C)O)cc2)cc2c1OCO2 (stereo not drawn),Percent Effect,"30 µM, 30.03 µM",8.941%
Cc1cccc(COc2ccc(C(C)NC(=O)CNC(N)=O)cc2)c1 (stereo not drawn),Percent Effect,"30 µM, 30.03 µM",6.871%
Cc1cccc(COc2ccc(C(C)N)cc2)c1.Cl (stereo not drawn),Percent Effect,"30 µM, 30.03 µM",102.3%
Cc1cccc(COc2ccc(C(C)NS(N)(=O)=O)cc2)c1 (stereo not drawn),Percent Effect,"30 µM, 30.03 µM",4.364%
CN1CC[C@H]2OCC[C@@H](C(=O)NCc3ccco3)[C@@H]2C1.O=C(O)C(F)(F)F,Percent Effect,"30 µM, 30.03 µM",-30.69%
COc1ccnc(N2C[C@@H]3CC[C@H](C2)N(CC2CCC2)C3=O)n1,Percent Effect,"30 µM, 30.03 µM",0.242%
O=C(O)C(F)(F)F.O=C1CC[C@H]2[C@H](CCN2S(=O)(=O)C2CC2)N1CCN1CCCC1,Percent Effect,"30.3 µM, […]",-16.69%
COc1cccc2c1ccn2CCC(=O)NCCCC(=O)O,Percent Effect,"30 µM, 30.03 µM",53.78%
COc1cccc2c1ccn2CCNC(=O)CC(C)C,Percent Effect,"30 µM, 30.03 µM",-27.5%
COCC(=O)NCCn1ccc2c(OC)cccc21,Percent Effect,"30 µM, 30.03 µM",21.63%
CC(C)(C)c1ncc2c(n1)CN(C(=O)c1ccc(-c3nc[nH]n3)cc1)C2,Percent Effect,"30 µM, 30.03 µM",54.09%
CN(C)c1ccc(C(=O)N2Cc3cnc(C(C)(C)C)nc3C2)cc1,Percent Effect,"30 µM, 30.03 µM",-40.98%
CC(C)(C)c1ncc2c(n1)CN(C(=O)c1ccncc1)C2,Percent Effect,"30 µM, 30.03 µM",-0.7468%
O=C(C1CCOCC1)N1CCO[C@H]2[C@H](Oc3cccnc3)CC[C@@H]21.O=C(O)C(F)(F)F,Percent Effect,"30 µM, 30.03 µM",-14.62%
CCN(CC)C(=O)CN(C)C(=O)c1ccc(-c2ccsc2)nc1C,Percent Effect,"30 µM, 30.03 µM",-62.98%
COc1ccccc1CC(=O)N(C)Cc1cc(C)on1,Percent Effect,"30 µM, 30.03 µM",-10.42%
Cc1cc(CN(C)C(=O)CC(C)C)no1,Percent Effect,"30 µM, 30.03 µM",-35.18%
COc1ccccc1CC(C)CC(=O)N(C)Cc1cc(C)on1 (stereo not drawn),Percent Effect,"30 µM, 30.03 µM",72.44%
CCc1nccn1C1CCCN(C(=O)C2=NN(C)C(=O)CC2)C1 (stereo not drawn),Percent Effect,"30.3 µM, […]",-18.44%
COc1ccc(C(C)(C)C)cc1CN1CCn2c(CO)nnc2C1.O=C(O)CC(O)(CC(=O)O)C(=O)O,Percent Effect,"30.3 µM, […]",3.045%
CC(=O)N1CCN([C@@H]2CC[C@@H](NC(=O)c3ccc(C)nc3)[C@H]2O)CC1,Percent Effect,"30.3 µM, […]",-14.37%
CCN1CCN(c2ncc3c(n2)CN(c2cnn(CC)c2)C3=O)CC1,Percent Effect,"30.3 µM, […]",-16.78%
CCOc1cc(CNc2nnn(C)n2)ccc1OCc1ccc(Cl)cc1,Percent Effect,"30.3 µM, […]",13.85%
CO[C@H]1CN(C(=O)c2ccc(-c3ccccc3)[nH]2)CC[C@H]1N,Percent Effect,"30.3 µM, […]",21.81%
O=C(c1ccc(-c2ccccc2)[nH]c1=O)N1CCN(C2CC2)CC1,Percent Effect,"30 µM, 30.03 µM",-17.15%
CN1[C@H]2CC[C@@H]1CN(C(=O)c1ccc(-c3ccccc3)[nH]1)CC2,Percent Effect,"30.3 µM, […]",99.15%
CCOC(=O)CCn1cnc2onc(-c3ccc(OC)cc3)c2c1=O,Percent Effect,"30 µM, 30.03 µM",-27.94%
Cc1nc(C2CCCN2C(=O)c2ccc3c(c2)nc(C)n3C)no1 (stereo not drawn),Percent Effect,10 µM,-28.6%
same,Percent Effect,"30.3 µM, […]",-7.833%
CS(=O)(=O)CC(=O)N1C[C@H]2CCC[C@@]2(COc2ccccn2)C1.O=C(O)C(F)(F)F,Percent Effect,"30.3 µM, […]",-20.95%
CC(C)Oc1ccc(C(=O)NCc2ccc3c(c2)CCCN3C)cn1,Percent Effect,"30.3 µM, […]",9.808%
COC(=O)c1cccc(C(=O)NCc2ccc3c(c2)CCCN3C)c1,Percent Effect,"30.3 µM, […]",1.912%
CN1CCCc2cc(CNC(=O)c3cc[n+]([O-])cc3)ccc21,Percent Effect,"30.3 µM, […]",2.114%
CN1CCCc2cc(CNC(=O)c3ccncc3)ccc21,Percent Effect,"30 µM, 30.03 µM",8.977%
CN1CCCc2cc(CNC(=O)c3ccc(-n4cnnc4)cc3)ccc21,Percent Effect,"30.3 µM, […]",53.86%
COc1cc(C(=O)NCc2ccc3c(c2)CCCN3C)cc(OC)c1Br,Percent Effect,"30.3 µM, […]",56.02%
CC(C)n1c(=O)c2ccccc2n(CCCN(C)C)c1=O.Cl,Percent Effect,"30 µM, 30.03 µM",2.697%
COCC(=O)Nc1ccnn1-c1ccc(Cl)cc1,Percent Effect,"30.3 µM, […]",12.6%
Cc1ncc2c(n1)C1(CCN(C(=O)C(C)C)CC1)OCC2.Cl,Percent Effect,"30.3 µM, […]",-4.848%
O=C(Cn1ccc2sccc2c1=O)NCc1ccccc1F,Percent Effect,"30 µM, 30.03 µM",1.93%
Clc1cc(NCc2ccncc2)nc2[nH]ccc12,Percent Effect,"30 µM, 30.03 µM",-24.9%
COc1ccccc1CCNC(=O)C1CCC(Cn2cnnn2)CC1 (stereo not drawn),Percent Effect,"30 µM, 30.03 µM",-33.08%
O=C(NCCc1ccccc1)C1CCC(Cn2cnnn2)CC1 (stereo not drawn),Percent Effect,"30 µM, 30.03 µM",56%
COc1ccc(CCNC(=O)C2CCC(Cn3cnnn3)CC2)cc1 (stereo not drawn),Percent Effect,"30 µM, 30.03 µM",42.94%
Cl.Clc1ccccc1CN1CCc2nc(C3CCNCC3)ncc2C1,Percent Effect,"30.3 µM, […]",9.906%
O=C(NCCCOCC1CC1)Nc1ccc(-n2cncn2)c(F)c1,Percent Effect,10 µM,-25.61%
CC(C)NC(=O)C(C)NC(=O)N1CCN(c2ccc(Cl)cc2)CC1 (stereo not drawn),Percent Effect,"30 µM, 30.03 µM",51.3%
CNS(=O)(=O)c1ccccc1N1CCN(C(=O)NC(C)C)CC1,Percent Effect,"30 µM, 30.03 µM",-6.64%
C[C@H](NC(=O)N1CCN(c2ccc(Cl)cc2)CC1)C(=O)N1CCSCC1,Percent Effect,"30 µM, 30.03 µM",-37.38%
CN(C(=O)NC1CC1)C1CCN(c2ccc(Cl)cc2)CC1,Percent Effect,"30 µM, 30.03 µM",-50.01%
CC(C)[C@H](NC(=O)N1CCN(c2ccc(Cl)cc2)CC1)C(=O)NC1CC1,Percent Effect,"30 µM, 30.03 µM",-23.38%
CC(C)NC(=O)[C@H](C)NC(=O)N1CCN(c2ccc(Cl)cc2)CC1,Percent Effect,"30 µM, 30.03 µM",36.61%
CC(=O)c1ccc(N2CCN(C(=O)NC(C)c3ccc(C)o3)CC2)cc1 (stereo not drawn),Percent Effect,"30 µM, 30.03 µM",19.85%
CC(NC(=O)N1CCN(c2ccc(Cl)cc2)CC1)C(=O)N1CCSCC1 (stereo not drawn),Percent Effect,"30 µM, 30.03 µM",25.8%
CC(C)NC(=O)C(NC(=O)N1CCN(c2ccc(Cl)cc2)CC1)C(C)C (stereo not drawn),Percent Effect,"30 µM, 30.03 µM",55.67%
Cn1cc(NC(=O)CNC(=O)N2CCN(c3ccc(Cl)cc3)CC2)cn1,Percent Effect,"30.3 µM, […]",4.499%
CC(C)NC(=O)[C@@H](NC(=O)N1CCN(c2ccc(Cl)cc2)CC1)C(C)C,Percent Effect,"30 µM, 30.03 µM",72.09%
CC(C)C(NC(=O)N1CCN(c2ccc(Cl)cc2)CC1)C(=O)NC1CC1 (stereo not drawn),Percent Effect,"30 µM, 30.03 µM",53.99%
O=C(c1c(O)cc(F)cc1F)N1CCc2cnccc21,Percent Effect,"30 µM, 30.03 µM",-42.5%
Cc1cc(S(=O)(=O)NC(C)(C)CN)c(F)cc1F.Cl,Percent Effect,"30 µM, 30.03 µM",-23.52%
Cc1csc2c(N3CCNC(C(=O)Nc4ccc(F)cc4)C3)ncnc12 (stereo not drawn),Percent Effect,"30 µM, 30.03 µM",72.13%
O=C(Nc1cccc(CN2CCOC2=O)c1)N1CCCC1,Percent Effect,"30 µM, 30.03 µM",-2.123%
CCOCC(=O)N1C[C@@H]2CCN(c3cnccn3)C[C@@H]2C1.O=C(O)C(F)(F)F,Percent Effect,"30.3 µM, […]",-17.39%
CC(C)CC(=O)N1CC[C@H]2N(C)CC[C@@]2(C(=O)Nc2ccccc2)CC1.O=C(O)C(F)(F)F,Percent Effect,"30 µM, 30.03 µM",-17.6%
COc1ncccc1C(=O)N1CC[C@H]2C[C@@H](c3nccs3)O[C@@H]2C1,Percent Effect,"30 µM, 30.03 µM",-31.44%
CC(C)NC(=O)[C@H]1C[C@@H]2CN(C(=O)NCc3ccccc3)C[C@H]1O2,Percent Effect,"30 µM, 30.03 µM",43.99%
Cc1cnc(N)c(C(=O)C2CCN(C(=O)c3ccccc3F)CC2)c1,Percent Effect,"30 µM, 30.03 µM",31.22%
Cc1ccccc1SC1CCN(C(=O)C2CNC(=O)N2)CC1 (stereo not drawn),Percent Effect,"30.3 µM, […]",-1.493%
O=C(c1ccncc1)N1C[C@@H]2CC[C@H](C1)N(S(=O)(=O)c1cccnc1)C2,Percent Effect,"30 µM, 30.03 µM",-9.354%
O=C(CCc1ccco1)N1CCc2[nH]nc(COc3ccccc3)c2C1,Percent Effect,"30 µM, 30.03 µM",-57.79%
Cc1csc2c(N3CCNC(C(=O)N4CCCC4)C3)ncnc12 (stereo not drawn),Percent Effect,"30 µM, 30.03 µM",24.45%
CCN(CC)S(=O)(=O)c1ccc(CNC(=O)N2CCCCCC2)cc1,Percent Effect,"30 µM, 30.03 µM",27.66%
Cl.c1cncc(CNc2cncc(C3CCCN3)n2)c1 (stereo not drawn),Percent Effect,"30.3 µM, […]",-3.878%
Nc1ncc(CN2CCC(O)(c3ccccc3F)CC2)cn1,Percent Effect,"30.3 µM, […]",-5.013%
O=C(O)C(F)(F)F.O=C(O)C(F)(F)F.O=C(O)C(F)(F)F.O=C(O)c1c(-c2cncnc2)ncc2c1CCN(Cc1cccnc1)C2,Percent Effect,"30.3 µM, […]",-22.43%
